Compounds without any hit were thinned out: in the full panel of roughly 83,000, 20% have a hit.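 How to read the values: 0–100, growth inhibition (40 = 60% inhibited); 0, no net growth; -100 to 0, cell death (-40 = 40% of starting cells died; -100 = all dead).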 Activity calls are given as the source filed them. Rule for the calls: active = growth percent below 10; inactive = the rest.
Columns and labels:
Assay in all cases: NCI-60 one-dose screen, 48 h (100 = growth as untreated, 0 = no growth, -100 = all killed)
Details in all cases: 10 µM unless noted
SR leukemia = system: SR leukemia
RPMI-8226 leukemia = system: RPMI-8226 leukemia
OVCAR-8 ovarian = system: OVCAR-8 ovarian
OVCAR-4 ovarian = system: OVCAR-4 ovarian
SK-OV-3 ovarian = system: SK-OV-3 ovarian
IGROV1 ovarian = system: IGROV1 ovarian
OVCAR-3 ovarian = system: OVCAR-3 ovarian
HS 578T breast = system: HS 578T breast
NCI/ADR-RES ovarian = system: NCI/ADR-RES ovarian
OVCAR-5 ovarian = system: OVCAR-5 ovarian

Measured: growth

CC(C)NCC(O)COc1ccc(CC(N)=O)cc1 (centres undefined)
inactive: SR leukemia 102% | RPMI-8226 leukemia 99.1% | OVCAR-8 ovarian 96.8% | OVCAR-4 ovarian 105% | SK-OV-3 ovarian 103% | IGROV1 ovarian 97.4% | OVCAR-3 ovarian 114% | HS 578T breast 104% | NCI/ADR-RES ovarian 104%

CC(CN(C)C)CN1c2ccccc2CCc2ccccc21 (centres undefined)
inactive: SR leukemia 91.4% | RPMI-8226 leukemia 90.4% | OVCAR-8 ovarian 106% | SK-OV-3 ovarian 95% | IGROV1 ovarian 62% | OVCAR-3 ovarian 111% | HS 578T breast 86.4% | NCI/ADR-RES ovarian 76.4%

O=C(NCCNc1nccc(-c2c(-c3cccc(O)c3)nc3sccn23)n1)c1cccc(C(F)(F)F)c1
inactive: SR leukemia 97% | RPMI-8226 leukemia 44.2% | OVCAR-5 ovarian 113% | OVCAR-4 ovarian 117% | SK-OV-3 ovarian 84.2% | IGROV1 ovarian 62.1% | OVCAR-3 ovarian 89.8% | NCI/ADR-RES ovarian 98.3%

COc1cc(NS(C)(=O)=O)ccc1Cc1c2ccccc2nc2ccccc12
active: SR leukemia -5.52% | OVCAR-8 ovarian 2.44% | OVCAR-3 ovarian -76.6%
inactive: RPMI-8226 leukemia 22% | OVCAR-4 ovarian 38.8% | SK-OV-3 ovarian 18% | IGROV1 ovarian 36.5% | HS 578T breast 48% | NCI/ADR-RES ovarian 62.3%

Cc1[nH]c2ccc(F)cc2c1CCNC(=O)C1CCN(C(=O)c2ccc(-c3ccccc3)cc2)CC1
inactive: RPMI-8226 leukemia 44.5% | OVCAR-8 ovarian 56.3% | OVCAR-5 ovarian 90.1% | OVCAR-4 ovarian 44.7% | SK-OV-3 ovarian 63.8% | IGROV1 ovarian 67.1% | OVCAR-3 ovarian 63.8% | HS 578T breast 72.7% | NCI/ADR-RES ovarian 49.6%

NC(N)=N/N=C/c1ccc([N+](=O)[O-])cc1
inactive: SR leukemia 110% | OVCAR-8 ovarian 108% | OVCAR-5 ovarian 99.1% | OVCAR-4 ovarian 102% | SK-OV-3 ovarian 108% | IGROV1 ovarian 125% | OVCAR-3 ovarian 117% | HS 578T breast 86.5% | NCI/ADR-RES ovarian 78.5%

Cc1ccc(N(CC2=NCCN2)c2cccc(O)c2)cc1
inactive: SR leukemia 95.3% | RPMI-8226 leukemia 94.5% | OVCAR-8 ovarian 95.2% | OVCAR-4 ovarian 103% | SK-OV-3 ovarian 105% | IGROV1 ovarian 90.3% | OVCAR-3 ovarian 112% | HS 578T breast 101% | NCI/ADR-RES ovarian 104%

CS(=O)(=O)OCC(COS(C)(=O)=O)C(c1ccccc1)c1ccccc1
inactive: SR leukemia 74.7% | OVCAR-8 ovarian 118% | OVCAR-5 ovarian 110% | SK-OV-3 ovarian 101% | IGROV1 ovarian 102% | OVCAR-3 ovarian 127% | HS 578T breast 104% | NCI/ADR-RES ovarian 99%

COc1cc([C@@H]2c3cc4c(cc3C(OC3O[C@@H]5COC(C)O[C@H]5[C@H](O)[C@H]3O)C3COC(=O)[C@@H]32)OCO4)cc(OC)c1O (some centres undefined)
active: SR leukemia -3.83%
inactive: RPMI-8226 leukemia 37.4% | OVCAR-8 ovarian 26.9% | SK-OV-3 ovarian 35% | IGROV1 ovarian 65.4% | OVCAR-3 ovarian 37.1% | HS 578T breast 59.3% | NCI/ADR-RES ovarian 90.4%

O=C(CNc1cccnc1)Nc1ccc(C(=O)/C=C/c2ccc(Cl)cc2)cc1
inactive: RPMI-8226 leukemia 21.7% | OVCAR-8 ovarian 98.1% | OVCAR-5 ovarian 92.7% | OVCAR-4 ovarian 87.1% | SK-OV-3 ovarian 111% | IGROV1 ovarian 95.1% | OVCAR-3 ovarian 89.8% | HS 578T breast 82.1% | NCI/ADR-RES ovarian 98%

c1ccc([Se]CCCN2CCN(CCC[Se]c3ccccc3)CC2)cc1
inactive: SR leukemia 126% | OVCAR-8 ovarian 119% | OVCAR-5 ovarian 121% | OVCAR-4 ovarian 101% | SK-OV-3 ovarian 113% | IGROV1 ovarian 103% | OVCAR-3 ovarian 116% | HS 578T breast 110% | NCI/ADR-RES ovarian 101%

COC(OC)C1(c2ccccc2)NC(=O)NC1=O (centres undefined)
inactive: SR leukemia 74.8% | OVCAR-8 ovarian 103% | OVCAR-5 ovarian 122% | OVCAR-4 ovarian 113% | SK-OV-3 ovarian 102% | IGROV1 ovarian 142% | OVCAR-3 ovarian 126% | HS 578T breast 111% | NCI/ADR-RES ovarian 116%

COc1ccccc1P(c1ccccc1OC)c1ccccc1OC
inactive: SR leukemia 107% | RPMI-8226 leukemia 113% | OVCAR-8 ovarian 66% | OVCAR-4 ovarian 100% | SK-OV-3 ovarian 91.2% | OVCAR-3 ovarian 108% | HS 578T breast 133% | NCI/ADR-RES ovarian 172%

CCC1(C(N)=O)CC2C=CC1CC2 (centres undefined)
inactive: SR leukemia 109% | RPMI-8226 leukemia 89.1% | OVCAR-8 ovarian 61.2% | OVCAR-4 ovarian 108% | SK-OV-3 ovarian 91.9% | OVCAR-3 ovarian 115% | HS 578T breast 149% | NCI/ADR-RES ovarian 244%

O=C(COc1ccc(Cl)cc1)N1CCN(Cc2ccc3c(c2)OCO3)CC1
inactive: SR leukemia 97.8% | RPMI-8226 leukemia 88.7% | OVCAR-8 ovarian 91.8% | OVCAR-4 ovarian 94.5% | SK-OV-3 ovarian 93.5% | IGROV1 ovarian 106% | OVCAR-3 ovarian 99.2% | HS 578T breast 92.8% | NCI/ADR-RES ovarian 92.6%

From PubChem BioAssay (NCI)
